# From the supplement of paper PMC10849652
# About 7,900 targets were measured; listed, in parts, are those with a hit and a random draw of the rest. About 0.6% of all pairs of compound and target were hits. A number with no mark means an inactive call.
# How the values were obtained:
# Test in all cases: log2 fold change, soluble protein after heating vs DMSO (PISA); higher = thermal stabilisation; K562 cells, 10 uM, 30 min; active = over 0.2 and 3.5 SD of the protein, either way, in both replicates (recomputed)
# [1] = compound: CS(=O)(=O)c1ccc(-c2cnc(N)c(C(=O)Nc3ccccc3)n2)cc1
# Summary of the method: (§1)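 For each measurement, 10 μM compound was applied for 30 min to K562 cells at 2×10^6 cells/mL. Aliquots were heated for 3 min across 48°C-58°C, pooled, and extracted in PBS with 0.5% NP-40 at 4°C; the supernatant after 21,000xg for 90 min was soluble protein. This was quantified by TMTpro 16plex LC-MS/MS with channel sums equalised, and thermal stability was reported relative to control samples from duplicates, on a log2 fold-change scale.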
# [2] = compound: C[C@@H](Oc1cc(-c2cnn(C3CCNCC3)c2)cnc1N)c1c(Cl)ccc(F)c1Cl [crizotinib]
# Summary of the method: as §1
# [3] = compound: C[C@@H]1COCCN1C2=NC(=NC(=C2)C3(CC3)S(=O)(=O)C)C4=C5C=CNC5=CC=C4
# Summary of the method: as §1
# [4] = compound: C[C@H](C1=CC=C(C=C1)C(=O)NC2=C3C=CNC3=NC=C2)N
# Summary of the method: as §1
# [5] = compound: C[C@H](Nc1ncnc2nc[nH]c12)c1cc2cccc(Cl)c2c(=O)n1-c1ccccc1 [duvelisib]
# Summary of the method: as §1
# [6] = compound: Cc1cc(Nc2cc(CN3CCOCC3)c3nc(C)c(Cc4ccc(Cl)cc4F)n3n2)n[nH]1 [gandotinib]
# Summary of the method: as §1
# [7] = compound: Cc1cc(Nc2cc(N3CCN(C)CC3)nc(Sc3ccc(NC(=O)C4CC4)cc3)n2)n[nH]1 [tozasertib]
# Summary of the method: as §1
# [8] = compound: Cc1cc(SCc2sc(-c3ccc(C(F)(F)F)cc3)nc2C)ccc1OCC(=O)O
# Summary of the method: as §1
# [9] = compound: Cc1ccc(-n2nc(C(C)(C)C)cc2NC(=O)Nc2ccc(OCCN3CCOCC3)c3ccccc23)cc1 [doramapimod]
# Summary of the method: as §1
# [10] = compound: Cc1ccc(C(=O)N(CCCN)[C@@H](c2nc3cc(Cl)ccc3c(=O)n2Cc2ccccc2)C(C)C)cc1 [ispinesib]
# Summary of the method: as §1
# [11] = compound: Cc1ccc(NC(=O)c2ccc(CN3CC[C@H](N(C)C)C3)c(C(F)(F)F)c2)cc1Nc1nccc(-c2cncnc2)n1 [bafetinib]
# Summary of the method: as §1
# [12] = compound: Cc1cccc(CC(=O)N2CCc3c2ccc(-c2cn(C)c4ncnc(N)c24)c3F)n1
# Summary of the method: as §1
# [13] = compound: Cc1cn(-c2cc(NC(=O)c3ccc(C)c(Nc4nccc(-c5cccnc5)n4)c3)cc(C(F)(F)F)c2)cn1 [nilotinib]
# Summary of the method: as §1
# [14] = compound: Cc1nc(Nc2n[nH]c3c2CN(C(=O)N[C@H](CN(C)C)c2ccccc2)C3(C)C)c2sccc2n1
# Summary of the method: as §1
# [15] = compound: Cc1nc(Nc2ncc(C(=O)Nc3c(C)cccc3Cl)s2)cc(N2CCN(CCO)CC2)n1 [dasatinib]
# Summary of the method: as §1
# [16] = compound: Cc1ncc(-c2ccnc(Nc3ccc(S(C)(=O)=O)cc3)n2)n1C(C)C
# Summary of the method: as §1
# [17] = compound: Cn1cc(-c2ccc3c(c2)CCN3C(=O)Cc2cccc(C(F)(F)F)c2)c2c(N)ncnc21
# Summary of the method: as §1
# [18] = compound: Cn1cc(-c2ccc3nnc(C(F)(F)c4ccc5ncccc5c4)n3n2)cn1
# Summary of the method: as §1
# [19] = compound: Cn1cncc1[C@@](N)(c1ccc(Cl)cc1)c1ccc2c(c1)c(-c1cccc(Cl)c1)cc(=O)n2C [tipifarnib]
# Summary of the method: as §1
# [20] = compound: FC(F)(F)c1ccc(/C=C/c2nc(COc3ccc(CCCCn4ccnn4)cc3)co2)cc1 [mubritinib]
# Summary of the method: as §1
# Chain of UniProt P48730 (P48730 whole entry, looked up): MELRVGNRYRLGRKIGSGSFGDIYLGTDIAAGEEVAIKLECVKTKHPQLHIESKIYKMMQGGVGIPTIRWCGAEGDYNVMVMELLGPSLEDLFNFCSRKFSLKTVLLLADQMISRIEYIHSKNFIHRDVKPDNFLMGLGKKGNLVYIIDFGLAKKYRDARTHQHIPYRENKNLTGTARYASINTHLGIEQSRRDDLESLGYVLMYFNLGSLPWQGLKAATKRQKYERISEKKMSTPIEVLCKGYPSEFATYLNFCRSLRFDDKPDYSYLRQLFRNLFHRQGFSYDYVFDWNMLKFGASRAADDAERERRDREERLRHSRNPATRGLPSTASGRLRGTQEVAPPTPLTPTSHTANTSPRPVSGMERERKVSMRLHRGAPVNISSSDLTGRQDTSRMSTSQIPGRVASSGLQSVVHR
# Chain of UniProt P51946 (P51946 whole entry, looked up): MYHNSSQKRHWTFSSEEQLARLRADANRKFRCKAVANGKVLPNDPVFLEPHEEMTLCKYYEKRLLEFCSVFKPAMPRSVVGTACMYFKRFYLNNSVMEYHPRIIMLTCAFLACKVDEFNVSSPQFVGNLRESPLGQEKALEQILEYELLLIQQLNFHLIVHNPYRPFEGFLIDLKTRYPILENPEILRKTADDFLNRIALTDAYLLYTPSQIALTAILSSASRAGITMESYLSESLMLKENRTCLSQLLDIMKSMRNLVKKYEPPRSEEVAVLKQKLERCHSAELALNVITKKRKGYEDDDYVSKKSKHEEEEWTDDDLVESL
# Chain of UniProt Q99439 (Q99439 whole entry, looked up): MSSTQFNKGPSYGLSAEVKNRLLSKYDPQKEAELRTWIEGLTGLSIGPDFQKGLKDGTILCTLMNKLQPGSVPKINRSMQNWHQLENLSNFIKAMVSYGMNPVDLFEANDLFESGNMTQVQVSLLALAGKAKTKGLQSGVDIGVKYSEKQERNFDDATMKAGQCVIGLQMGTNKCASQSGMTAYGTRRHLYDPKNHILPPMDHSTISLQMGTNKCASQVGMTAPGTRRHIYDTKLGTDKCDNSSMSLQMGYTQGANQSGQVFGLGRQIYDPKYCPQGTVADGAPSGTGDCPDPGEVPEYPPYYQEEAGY
# Chain of UniProt P35520 (P35520 whole entry, looked up): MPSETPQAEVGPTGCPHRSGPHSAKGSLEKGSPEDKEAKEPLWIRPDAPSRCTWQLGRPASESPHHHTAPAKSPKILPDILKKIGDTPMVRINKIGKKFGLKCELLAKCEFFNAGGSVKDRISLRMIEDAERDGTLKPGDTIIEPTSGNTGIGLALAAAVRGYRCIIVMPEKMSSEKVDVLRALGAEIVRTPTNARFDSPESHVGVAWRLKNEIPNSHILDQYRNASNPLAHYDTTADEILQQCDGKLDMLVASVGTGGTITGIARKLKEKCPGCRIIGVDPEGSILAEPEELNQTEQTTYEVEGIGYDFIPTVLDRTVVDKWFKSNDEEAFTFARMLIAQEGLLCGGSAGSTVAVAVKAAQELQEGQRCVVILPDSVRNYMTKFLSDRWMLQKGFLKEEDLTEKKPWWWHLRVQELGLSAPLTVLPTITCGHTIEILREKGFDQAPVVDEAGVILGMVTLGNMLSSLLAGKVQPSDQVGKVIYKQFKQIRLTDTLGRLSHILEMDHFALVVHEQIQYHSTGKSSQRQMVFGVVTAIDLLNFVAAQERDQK
# Chain of UniProt P00915 (P00915 whole entry, looked up): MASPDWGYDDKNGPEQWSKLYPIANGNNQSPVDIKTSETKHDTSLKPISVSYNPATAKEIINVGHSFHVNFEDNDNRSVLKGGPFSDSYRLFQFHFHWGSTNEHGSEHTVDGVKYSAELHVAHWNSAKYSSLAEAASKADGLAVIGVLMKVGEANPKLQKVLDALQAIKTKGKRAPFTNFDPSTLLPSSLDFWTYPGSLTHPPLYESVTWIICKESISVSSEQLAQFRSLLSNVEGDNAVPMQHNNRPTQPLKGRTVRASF
# Chain of UniProt Q8IUI8 (Q8IUI8 whole entry, looked up): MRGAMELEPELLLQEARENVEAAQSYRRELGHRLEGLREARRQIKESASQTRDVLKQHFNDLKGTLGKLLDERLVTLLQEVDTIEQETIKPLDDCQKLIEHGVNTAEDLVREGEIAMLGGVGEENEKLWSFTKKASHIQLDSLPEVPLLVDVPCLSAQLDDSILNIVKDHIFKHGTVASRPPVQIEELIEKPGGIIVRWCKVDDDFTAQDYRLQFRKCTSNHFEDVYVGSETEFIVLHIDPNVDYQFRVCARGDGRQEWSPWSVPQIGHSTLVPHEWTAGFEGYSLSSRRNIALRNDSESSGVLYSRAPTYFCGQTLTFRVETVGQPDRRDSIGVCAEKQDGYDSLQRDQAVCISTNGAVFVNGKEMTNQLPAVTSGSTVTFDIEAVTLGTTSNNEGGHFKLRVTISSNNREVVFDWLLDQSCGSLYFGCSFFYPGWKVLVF
# Chain of UniProt Q8NHZ8 (Q8NHZ8 whole entry, looked up): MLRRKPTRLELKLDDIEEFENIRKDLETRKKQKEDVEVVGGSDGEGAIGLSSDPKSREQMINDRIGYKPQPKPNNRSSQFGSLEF
# Chain of UniProt P51798 (P51798 whole entry, looked up): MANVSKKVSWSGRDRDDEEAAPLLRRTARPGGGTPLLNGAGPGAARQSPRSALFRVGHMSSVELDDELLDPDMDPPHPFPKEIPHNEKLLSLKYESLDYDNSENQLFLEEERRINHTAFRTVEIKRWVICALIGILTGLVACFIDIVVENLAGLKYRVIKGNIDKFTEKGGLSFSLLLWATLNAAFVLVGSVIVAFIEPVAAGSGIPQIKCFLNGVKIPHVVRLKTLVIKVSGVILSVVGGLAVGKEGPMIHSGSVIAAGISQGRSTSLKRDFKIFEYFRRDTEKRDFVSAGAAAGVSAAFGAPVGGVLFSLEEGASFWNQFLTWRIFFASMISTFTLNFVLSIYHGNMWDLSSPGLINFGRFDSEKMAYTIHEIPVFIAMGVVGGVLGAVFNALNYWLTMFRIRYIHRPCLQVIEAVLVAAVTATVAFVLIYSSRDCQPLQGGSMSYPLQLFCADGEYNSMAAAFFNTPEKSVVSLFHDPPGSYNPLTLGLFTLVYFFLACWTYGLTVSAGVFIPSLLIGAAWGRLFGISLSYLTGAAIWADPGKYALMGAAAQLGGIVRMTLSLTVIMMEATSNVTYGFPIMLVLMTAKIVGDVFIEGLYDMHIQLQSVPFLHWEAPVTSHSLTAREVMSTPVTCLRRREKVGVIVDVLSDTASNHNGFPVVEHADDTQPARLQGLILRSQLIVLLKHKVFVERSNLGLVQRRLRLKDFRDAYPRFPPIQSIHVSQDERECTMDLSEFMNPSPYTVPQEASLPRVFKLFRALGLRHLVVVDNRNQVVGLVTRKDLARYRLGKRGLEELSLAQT
# Chain of UniProt Q9NZN8 (Q9NZN8 whole entry, looked up): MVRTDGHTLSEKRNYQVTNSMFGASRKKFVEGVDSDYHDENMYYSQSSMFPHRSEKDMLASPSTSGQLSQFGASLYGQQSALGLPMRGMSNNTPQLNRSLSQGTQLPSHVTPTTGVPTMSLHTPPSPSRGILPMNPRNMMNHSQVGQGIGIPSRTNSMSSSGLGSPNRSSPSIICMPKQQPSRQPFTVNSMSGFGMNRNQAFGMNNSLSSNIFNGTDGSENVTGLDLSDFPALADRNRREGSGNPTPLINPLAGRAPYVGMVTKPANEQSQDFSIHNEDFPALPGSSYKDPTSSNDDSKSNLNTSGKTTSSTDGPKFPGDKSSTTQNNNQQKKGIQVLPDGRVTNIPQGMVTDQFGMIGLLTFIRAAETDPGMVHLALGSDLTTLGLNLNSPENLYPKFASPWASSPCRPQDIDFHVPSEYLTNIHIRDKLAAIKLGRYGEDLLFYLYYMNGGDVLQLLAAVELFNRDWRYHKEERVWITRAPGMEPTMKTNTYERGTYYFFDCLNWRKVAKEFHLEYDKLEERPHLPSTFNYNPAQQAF
# Chain of UniProt Q96G23 (Q96G23 whole entry, looked up): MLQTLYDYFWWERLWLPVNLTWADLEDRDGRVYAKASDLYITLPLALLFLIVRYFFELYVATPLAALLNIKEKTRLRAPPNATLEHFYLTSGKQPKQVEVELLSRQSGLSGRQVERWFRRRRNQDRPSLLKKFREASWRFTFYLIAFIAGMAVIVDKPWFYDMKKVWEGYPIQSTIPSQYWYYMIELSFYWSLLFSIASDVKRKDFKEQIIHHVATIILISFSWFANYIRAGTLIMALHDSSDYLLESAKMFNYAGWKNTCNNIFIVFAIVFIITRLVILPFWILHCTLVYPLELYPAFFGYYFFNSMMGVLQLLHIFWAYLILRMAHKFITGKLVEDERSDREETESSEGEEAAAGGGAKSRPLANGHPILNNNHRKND
# Chain of UniProt Q9Y5P4 (Q9Y5P4 whole entry, looked up): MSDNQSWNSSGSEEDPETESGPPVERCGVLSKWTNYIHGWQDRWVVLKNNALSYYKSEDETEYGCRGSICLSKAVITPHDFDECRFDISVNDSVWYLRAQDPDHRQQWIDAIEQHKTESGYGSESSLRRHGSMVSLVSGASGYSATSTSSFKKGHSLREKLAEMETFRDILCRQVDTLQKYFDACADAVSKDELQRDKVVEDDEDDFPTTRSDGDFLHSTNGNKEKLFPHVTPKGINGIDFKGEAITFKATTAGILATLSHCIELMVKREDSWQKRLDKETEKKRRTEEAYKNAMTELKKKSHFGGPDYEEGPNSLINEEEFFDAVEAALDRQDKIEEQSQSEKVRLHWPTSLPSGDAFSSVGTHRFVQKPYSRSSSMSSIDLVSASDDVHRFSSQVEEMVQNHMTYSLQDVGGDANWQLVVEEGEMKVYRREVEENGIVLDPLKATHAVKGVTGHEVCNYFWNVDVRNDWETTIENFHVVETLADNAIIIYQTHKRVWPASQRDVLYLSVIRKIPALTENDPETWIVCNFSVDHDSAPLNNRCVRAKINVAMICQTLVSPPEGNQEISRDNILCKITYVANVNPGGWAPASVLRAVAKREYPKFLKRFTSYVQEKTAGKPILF
# Chain of UniProt Q99627 (Q99627 whole entry, looked up): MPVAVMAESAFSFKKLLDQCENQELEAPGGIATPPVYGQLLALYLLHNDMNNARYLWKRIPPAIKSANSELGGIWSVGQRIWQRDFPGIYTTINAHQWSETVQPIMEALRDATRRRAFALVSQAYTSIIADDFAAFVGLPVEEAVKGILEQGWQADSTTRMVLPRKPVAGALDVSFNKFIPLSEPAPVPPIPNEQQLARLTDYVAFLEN
Target,log2 fold change [1],log2 fold change [2],log2 fold change [3],log2 fold change [4],log2 fold change [5],log2 fold change [6],log2 fold change [7],log2 fold change [8],log2 fold change [9],log2 fold change [10],log2 fold change [11],log2 fold change [12],log2 fold change [13],log2 fold change [14],log2 fold change [15],log2 fold change [16],log2 fold change [17],log2 fold change [18],log2 fold change [19],log2 fold change [20]
CBS (UniProt P35520),-0.024,0.044,0.023,-0.054,0.027,-0.033,-0.032,-0.031,-0.076,-0.019,-0.031,-0.029,0.025,-0.012,0.018,-0.003,0.079,0.035,-0.023,0.056
COPS8 (UniProt Q99627),-0.017,0.07,0.13,-0.148,0.096,0.048,0.028,0.054,0.107,0.05,-0.021,0.025,0.018,-0.008,0.006,0.007,0.107,0.146,-0.017,0.025
CLCN7 (UniProt P51798),-0.037,-0.814 (active),0.018,-0.091,-0.089,-0.193,-0.031,0.028,-0.008,-0.952 (active),-0.24,0.083,-0.035,-0.012,-0.091,-0.111,0.011,0.049,0.038,-0.02
CRLF3 (UniProt Q8IUI8),0.053,-0.015,0.048,0.017,0.076,0.016,0.021,0.019,0.138,-0.059,-0.032,-0.045,-0.043,-0.117,-0.145,0.011,0.025,0.024,-0.018,0.032
CSNK1D (UniProt P48730),0.12,-0.103,-0.246,0.055,-0.039,0.054,-0.028,0.069,0.109,-0.116,0.1,0.064,-0.025,0.073,0.119,0.241,-0.083,-0.042,0.051,-0.148
CA8 (UniProt P35219),0.003,-0.008,0.117,-0.06,0.1,-0.064,0.122,0.096,-0.066,0.103,-0.042,0.079,0.006,-0.017,-0.187,-0.01,0.083,-0.063,-0.064,0.06
CCNH (UniProt P51946),-0.033,0.033,0.048,-0.031,0.037,0.013,0.046,-0.01,-0.086,0.098,-0.064,-0.01,-0.008,0.113,0.023,-0.056,-0.005,0.005,0.051,0.08
CNN2 (UniProt Q99439),-0.003,-0.058,0.058,-0.005,-0.017,-0.088,0.092,0.012,0.007,-0.059,-0.001,0.052,-0.075,-0.074,-0.14,0.006,0.011,0.044,-0.16,0.051
CERT isoform 3 (UniProt Q9Y5P4),0.015,0.102,0.079,-0.327 (active),0.067,0.209,0.068,-0.047,0.192,0.109,0.032,-0.08,0.193,-0.397 (active),0.019,-0.11,0.109,0.021,0.111,0.117
CNOT2 (UniProt Q9NZN8),0.028,-0.019,0.038,0.046,-0.021,-0.045,-0.006,0.077,-0.012,-0.02,-0.002,0,0.048,-0.063,-0.035,0.01,-0.055,0.022,-0.063,0.054
C4orf33 (UniProt Q8N1A6),0.025,-0.098,0.001,-0.209,0.033,0.019,-0.093,0.005,-0.003,-0.038,-0.143,0.01,0.03,-0.024,-0.002,-0.1,0.056,0.031,-0.007,0.054
CDC26 (UniProt Q8NHZ8),0.036,0.153,0.016,0.212,-0.097,-0.033,0.096,-0.021,-0.017,0.406,-0.034,0.162,-0.011,-0.059,0.143,0.029,0.179,-0.027,0.131,-0.028
CA1 (UniProt P00915),0.005,0,0.046,-0.094,-0.001,-0.036,0.018,0.019,-0.012,0.116,-0.017,-0.055,-0.004,-0.014,-0.007,0.011,0.029,-0.008,-0.011,0.067
CERS2 (UniProt Q96G23),-0.027,-0.294 (active),-0.054,-0.034,0.036,-0.203,-0.049,-0.032,-0.04,-0.466 (active),-0.177,0.064,-0.128,-0.015,-0.113,0.028,-0.034,0.028,-0.074,-0.03
C4A (UniProt P0C0L4),-0.096,0.065,0.088,0.056,0.026,-0.375,-0.056,0.008,-0.153,-0.155,-0.316,-0.018,0.027,0.136,-0.044,0.217,0.163,0.052,-0.087,-0.193
CCAR1 (UniProt Q8IX12),0.004,-0.238,0.034,-0.016,0.012,-0.263 (active),-0.063,0.067,-0.03,-0.102,0.036,0.036,-0.055,-0.033,-0.112,-0.095,0.079,0.019,-0.091,0.122
